Source: PubChem
This is a sample that favours compounds with a hit; in the whole collection about 1.9% have one here.
ClpP mod: qHTS Assay for Activators of ClpP. AID 651965, 2013. hit rate 1.9% among 340,000. Potency, µM (titrated, usually from 57.5 µM), without a hit: at the top dose activity change, negative = active. purified B. subtilis ClpP, FRET peptide cleavage, 20 min. ATP-dependent Clp protease proteolytic subunit (Bacillus subtilis (strain 168)), P80244; active = well fitted falling curve with a large enough effect; inconclusive = small, poorly fitted or top-dose-only effect; inactive = no such curve, though single readings can be large or run the other way; also: potency is read from the fitted curve at half-maximal effect; the source files actives as falling curves though it sought activators and does not explain the sign; nearly all actives have a fitted effect of over 65% in size
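FRET quenching reversal measured ClpP activation: 10 microg/mL B. subtilis ClpP at pH 8 with the FRET-FV decapeptide, read at 430 nm after 320 nm excitation. The 20-min minus 0-min signal was scaled between DMSO/no-enzyme wells and ADEP (5.8 microM final).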
Pin1 inhibitor: blocks the human prolyl isomerase Pin1 | AID 504891 | Q13526 | Potency, µM (doses to about 115 µM), without a hit: at the highest dose activity, negative = inhibition, usual class: inhibitors | hit rate 0.009% among 390,000 | Pin1 FP peptide displacement, HiFluor488, 10 min; active = well fitted inhibition curve with a large enough effect in the polarisation, with a control signal flat, not every such curve was filed as active; inconclusive = small, poorly fitted or top-dose-only effect, or effect the other way, or a change in a side signal; inactive = no such curve, though single readings can be large or run the other way; the % refers to the polarisation; also: potency is read from the fitted curve at half-maximal effect; % is scaled to controls: 0 for no effect and ±100 for the full control effect
USP2a inh: USP2a (human) protease inhibition; USP2 core, Ub-CHOP2 coupled fluorogenic reporter, 485/531; hit rate 0.01% among 330,000; Potency, µM (highest dose often 38.3 µM), for the others: top-dose activity change, negative = inhibition, actives largely listed as inhibitors;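 also: potency is read from the fitted curve at half-maximal effect; plate controls were DMSO wells for no effect and full inhibition by NEM control for full effect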
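USP2 core (10nM final) preincubated 30min RT with compound in 20mM Tris-HCl pH 8.0, 2mM CaCl2, 2mM beta-mercaptoethanol, 0.05% CHAPS; 25nM Ub-CHOP2 plus 25nM reporter substrate added, fluorescence (Ex485/Em531) read after 60min.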
IL2 activator: activators of IL-2; IL-2 activation reporter assay, cell-based qHTS; stimulated with anti-CD3/CD4/CD28 beads; in transgenic mouse T cells; activation, % (series mostly up to about 46 µM); hit rate 0.065% among 360,000; in the data active = activation above about 50%; inconclusive = mostly about 30% to 49%; also: 0% is about no effect
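Using fluorescent plate cytometry, EGFP and DsRed are detected in transgenic mouse T cells stimulated 18 h at 37 degrees C with antibody-coated beads after 60 min compound pretreatment.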
a7 integrin act: activates integrin-mediated alleviation for muscular dystrophy; alpha7betagal myoblasts, beta-gal FDG fluorescence, 48 h; Potency, µM (doses to about 38.3 µM), for the others: top-dose activation, most hits filed as activators; hit rate 0.064% among 350,000; AID 624291;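 also: potency is read from the fitted curve at half-maximal effect; 100% = response of the positive control SU9516; nearly all actives have a fitted effect of over 60% in size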
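alpha7betagal+/- myoblasts (passage 13, 250/well) treated 48 h at 37C with compounds at 1:260 dilution of DMSO stock. Lysed, then beta-galactosidase activity read as FDG fluorescence (ex 480/em 540) after 30 min, with pre-read for autofluorescence.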
PKM2 act: PKM2 (human) enzyme activation; P14618; purified PKM2, Kinase-Glo ATP luminescence, activation; response scale: 0% is enzyme alone, no compound; Potency, µM (highest dose often 57.5 µM), for the others: top-dose activation, actives largely listed as activators; hit rate 0.34% among 260,000; also: potency is read from the fitted curve at half-maximal effect; % is scaled to controls: 0 for no effect and ±100 for the full control effect; nearly all actives have a fitted effect of over 55% in size
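hPK-M2, >95% pure; 0.1 mM ADP / 0.5 mM PEP final; imidazole pH7.2 buffer w/ 7 mM MgCl2, 50 mM KCl; 1 h RT; Kinase-Glo lum. Intermediate enzyme activity for dual inhibitor/activator qHTS.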
* marks the source's active call; other numbers are inactive results; ! = not active in a repeat. Unless noted, calls follow the shape of the dose curve; as a rule, active = well fitted curve in the direction sought with a large enough effect; inconclusive = small, poorly fitted or top-dose-only effect, or another doubt; inactive = no such curve, though single readings can be large; an effect the other way counts as inactive or inconclusive.

What do the screens show for `COC(=O)c1c(NC(=O)c2cc3nc(-c4ccc(OC)cc4)cc(C(F)(F)F)n3n2)sc2c1CCCC2`?
ClpP mod: 28.2µM*; Pin1 inhibitor: 0.4%

What do the screens show for `Cc1ccc2nc(-c3ccc(NC(=O)COC(=O)c4ccco4)cc3)sc2c1`?
ClpP mod: 7.08µM*; Pin1 inhibitor: 1.7%; USP2a inh: 1.5%; IL2 activator: 5.8; a7 integrin act: -18.2%; PKM2 act: 10.0%

How did CS(=O)(=O)c1ccc(C(=O)OCC#CCSc2nnc(-c3cccc4ccccc34)o2)cc1 do in these assays?
Pin1 inhibitor: -2.0%

What do the screens show for `CCOC(=O)c1c(-c2ccccc2)oc2ccc(OCC)cc12`?
Pin1 inhibitor: 0.8%; USP2a inh: 1.6%; IL2 activator: -3.5; a7 integrin act: -0.8%; PKM2 act: -4.5%

How did NC(=O)C1CCN(c2ncc(-c3ccc4c(c3)OC(F)(F)O4)s2)CC1 do in these assays?
Pin1 inhibitor: 1.4%

How did COc1cc2ccccc2nn1 do in these assays?
Pin1 inhibitor: -13.9%; USP2a inh: 0.7%; IL2 activator: -4.1; a7 integrin act: 12.2%; PKM2 act: 3.2%

What do the screens show for `Cc1c(OCC(=O)N(C)C)ccc2c3c(c(=O)oc12)CCCCC3`?
ClpP mod: 3.6%; Pin1 inhibitor: 0.8%; USP2a inh: 0.9%; IL2 activator: 0.0; a7 integrin act: 36.5%; PKM2 act: -6.7%

Results for COc1nc(-c2ccc(C)cc2)ccc1-c1noc(-c2ccccc2Br)n1 ?
ClpP mod: 20.0%; Pin1 inhibitor: 25.2%

How did Cc1noc(C)c1-c1ccc2ncnc(NCc3ccco3)c2c1 do in these assays?
Pin1 inhibitor: -4.7%

Results for O=C(O)CCC(=O)N1CCN(S(=O)(=O)c2cccs2)CC1 ?
ClpP mod: -0.6%; Pin1 inhibitor: -3.5%; USP2a inh: 0.3%; IL2 activator: -1.5; a7 integrin act: 2.9%; PKM2 act: 3.8%

How did O=C(CNC(=S)NC(=O)c1ccc(Cl)cc1)c1ccccc1 do in these assays?
ClpP mod: 28.2µM*; Pin1 inhibitor: -0.2%; USP2a inh: 1.1%; IL2 activator: -0.6; a7 integrin act: 17.0%; PKM2 act: 1.5%

What do the screens show for `N#CC(C#N)=C1c2cc(S(=O)(=O)NCCO)ccc2-c2ccc(S(=O)(=O)NCCO)cc21`?
ClpP mod: 1.1%; Pin1 inhibitor: 2.2%; USP2a inh: 4.3%; IL2 activator: 3.2; a7 integrin act: -17.2%; PKM2 act: 1.26µM*

How did CCC(=O)Nc1nnc(-c2cccs2)s1 do in these assays?
Pin1 inhibitor: 1.4%; USP2a inh: 2.8%; IL2 activator: 1.7; a7 integrin act: 0.0%; PKM2 act: -10.9%

How did O=C1c2cc(S(=O)(=O)NCCO)ccc2-c2ccc(S(=O)(=O)NCCO)cc21 do in these assays?
Pin1 inhibitor: -2.9%; USP2a inh: 11.9%; IL2 activator: -3.7; a7 integrin act: 13.2%; PKM2 act: 5.62µM*

What do the screens show for `COc1ccc2[nH]c3c(N4CCC(O)(c5cccc(C(F)(F)F)c5)CC4)ncnc3c2c1`?
ClpP mod: 31.6µM*; Pin1 inhibitor: 4.5%; USP2a inh: -15.1%; IL2 activator: 3.5; a7 integrin act: -66.1%; PKM2 act: 4.9%

What do the screens show for `N#Cc1nc(-c2ccc(OCc3ccccc3)cc2)oc1N1CCC(C(N)=O)CC1`?
ClpP mod: 3.55µM*!; Pin1 inhibitor: 0.5%; USP2a inh: -2.1%; IL2 activator: -0.5; a7 integrin act: 3.1%; PKM2 act: -14.4%

Results for COCCNC(=O)c1ccc2c(=O)n(CCOC)c(=O)[nH]c2c1 ?
ClpP mod: 25.1µM*; Pin1 inhibitor: -1.9%; USP2a inh: 1.8%; IL2 activator: -4.7; a7 integrin act: 19.2%; PKM2 act: -0.9%

Results for O=C(NCc1ccccc1Cl)c1cc2cccc3c2n1CCS3 ?
ClpP mod: 28.2µM*; Pin1 inhibitor: 28.2%

How did FC(F)(F)C1=Nc2cccc3cccc(c23)N1 do in these assays?
ClpP mod: -0.6%; USP2a inh: 10µM*; IL2 activator: -1.3; a7 integrin act: -0.2%

What do the screens show for `CCOC(=O)c1c(-c2ccccc2)oc2ccc(OC)cc12`?
ClpP mod: 10µM*; Pin1 inhibitor: -6.4%; USP2a inh: 1.4%; IL2 activator: -4.0; a7 integrin act: 9.0%; PKM2 act: 1.6%

How did COc1ccc(-c2csc(NC(=O)c3ccccc3NS(=O)(=O)c3ccc(F)c(F)c3)n2)cc1 do in these assays?
USP2a inh: -18.1%; IL2 activator: -3.6; a7 integrin act: -71.1%; PKM2 act: 0.1%

What do the screens show for `CC(=O)c1cc(NC(=O)c2cccc(C(F)(F)F)c2)c(=O)oc1/C=C/N(C)C`?
ClpP mod: 2.0%; Pin1 inhibitor: inconclusive; USP2a inh: 3.2%; IL2 activator: 57.8*; a7 integrin act: 8.5%; PKM2 act: 1.4%

Results for Fc1ccccc1-c1ccc(-c2nc3ccc(Cl)cn3c2Nc2ccc(Cl)cc2)o1 ?
ClpP mod: -11.4%; Pin1 inhibitor: 43.5%

How did CCC1C(=O)CC2CCN3C(=O)CCC1C23 (stereo not given) do in these assays?
Pin1 inhibitor: -0.4%

How did O=C(Nc1ccc2c(c1)OCCO2)C1C(=O)Nc2ccccc2C(=O)N1C1CCCCC1 (stereo not given) do in these assays?
ClpP mod: -4.2%; IL2 activator: 0.0

What do the screens show for `Nc1nccc(-c2ccc(-n3cnc4ccccc43)cc2)n1`?
Pin1 inhibitor: -0.3%; USP2a inh: 0.3%; IL2 activator: -4.3; a7 integrin act: 11.2µM*; PKM2 act: -5.2%

Results for Cc1ccc(C)c(NC(=O)c2ccc(OCc3c(C)noc3C)cc2)c1 ?
ClpP mod: 31.6µM*; Pin1 inhibitor: -7.0%; USP2a inh: -0.9%; IL2 activator: -3.6; a7 integrin act: 21.8%

Results for COc1ccccc1NC(=O)c1ccc(NC(=O)CN2CCCCC2)cc1 ?
Pin1 inhibitor: 3.1%; USP2a inh: 1.8%; IL2 activator: 0.9; a7 integrin act: 8.4%
